In PubChem BioAssay (Tox21) one finds Potency and outcome data, which are given here for seven molecules.

The structures appear in SMILES notation. Values joined by “and” are separate entries in the source; they are usually repeats but may differ in a detail not shown here. Equal entries are not always repeated. Inconclusive results are not listed. Active and inactive are the calls of the source. Unless noted, calls follow the shape of the dose curve; as a rule, active = well fitted curve in the direction sought with a large enough effect in the repeat runs; inconclusive = weak or mixed curves; inactive = no such curve, though single readings can be large; an effect the other way counts as inactive or inconclusive.

A short description of assay [1]: qHTS assay to identify small molecule antagonists of the glucocorticoid receptor (GR) signaling pathway - cell viability counter screen (AID 720693). Also: nearly all actives have a fitted effect of over 55% in size. For orientation: Quantitative high-throughput screening tests each substance at several concentrations.
Assay [2] in a line: qHTS assay for identifying genotoxic compounds that show differential cytotoxicity against isogenic chicken DT40 cell lines with known DNA damage response pathways - wild type cell line (AID 743012). Also: nearly all actives have a fitted effect of over 60% in size. Also: potency is read from the fitted curve at half-maximal effect. The method, boiled down: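 300 wt DT40 cells/well; cpd (DMSO) pintool-transferred after ~0.5 h at 37 C/5% CO2; 40 h incubation; CellTiter-Glo added, 30 min RT; luminescence read.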

A short description of assay [3]: qHTS assay for identifying genotoxic compounds that show differential cytotoxicity against isogenic chicken DT40 cell lines with known DNA damage response pathways - Rev3 mutant cell line (AID 743014). Also: nearly all actives have a fitted effect of over 55% in size. Also: potency is read from the fitted curve at half-maximal effect.
Assay [4] can be described thus: qHTS assay for identifying genotoxic compounds that show differential cytotoxicity against isogenic chicken DT40 cell lines with known DNA damage response pathways - Rad54/Ku70 mutant cell line (AID 743015). Also: nearly all actives have a fitted effect of over 60% in size. Also: potency is read from the fitted curve at half-maximal effect.
Assay [5] in a line: qHTS assay to identify small molecule antagonists of the androgen receptor (AR) signaling pathway - cell viability counter screen (AID 743033; also: nearly all actives have a fitted effect of over 45% in size; also: potency is read from the fitted curve at half-maximal effect).
Assay [6] can be described thus: qHTS assay to identify small molecule antagonists of the androgen receptor (AR) signaling pathway using the MDA cell line - cell viability counter screen (AID 743041; also: nearly all actives have a fitted effect of over 45% in size; also: potency is read from the fitted curve at half-maximal effect). A digest of the protocol:
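qHTS viability read-out; MDA-kb2 AR-luc; R1881-stimulated; 16 h exposure at 37C, 0% CO2; CellTiter-Fluor, 30 min; fluorescence intensity.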

Assay [7] in a line: qHTS assay to identify small molecule antagonists of the thyroid receptor (TR) signaling pathway - cell viability counter screen (AID 743064). Also: nearly all actives have a fitted effect of over 50% in size. Also: potency is read from the fitted curve at half-maximal effect. A digest of the protocol:
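CellTiter-Fluor readout, 30 min at 37 °C/5% CO2, following 23.5 h incubation of GH3.TRE-Luc cells with test compound and 1 nM T3 (final).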

A short description of assay [8]: qHTS assay to identify small molecule antagonists of the thyroid receptor (TR) signaling pathway (AID 743065). Also: nearly all actives have a fitted effect of over 55% in size. Also: potency is read from the fitted curve at half-maximal effect. A digest of the protocol:
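GH3.TRE-Luc rat pituitary cells carrying two TR response elements driving luciferase were plated for 4 h, given compound plus 1 nM T3 (final), and incubated 23.5 h at 37 C. ONE-Glo luminescence measured reporter inhibition; CellTiter-Fluor fluorescence tracked cytotoxicity.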

For assay [9], the system named is thyroid hormone receptor (rat, GH3 cells). Description: qHTS assay to identify small molecule agonists of the thyroid receptor (TR) signaling pathway (AID 743066; calls by dose curve).
The target of assay [10] is Estrogen receptor (Homo sapiens) (UniProt P03372). The assay can be described thus: qHTS assay to identify small molecule antagonists of the estrogen receptor alpha (ER-alpha) signaling pathway (AID 743069; active = well fitted curve in the direction sought with a large enough effect in the signal ratio in the repeat runs, not every such curve was filed as active; the % refers to the signal ratio). The method, boiled down:
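Screening used a UAS-driven beta-lactamase reporter integrated into HEK293 cells expressing ER-alpha, stimulated with 17beta-estradiol alongside test compounds over 18 hr at 37C; signal came from LiveBLAzer B/G FRET fluorescence.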

A short description of assay [11]: qHTS assay to identify small molecule antagonists of the estrogen receptor alpha (ER-alpha) signaling pathway - cell viability counter screen (AID 743074; calls by dose curve; also: nearly all actives have a fitted effect of over 45% in size).
Assay [12] deals with Estrogen receptor (Homo sapiens) (UniProt P03372). The assay can be described thus: qHTS assay to identify small molecule agonists of the estrogen receptor alpha (ER-alpha) signaling pathway (AID 743075; calls by dose curve; also: potency is read from the fitted curve at half-maximal effect).
Chain of Estrogen receptor (Homo sapiens) (P03372 whole entry, looked up): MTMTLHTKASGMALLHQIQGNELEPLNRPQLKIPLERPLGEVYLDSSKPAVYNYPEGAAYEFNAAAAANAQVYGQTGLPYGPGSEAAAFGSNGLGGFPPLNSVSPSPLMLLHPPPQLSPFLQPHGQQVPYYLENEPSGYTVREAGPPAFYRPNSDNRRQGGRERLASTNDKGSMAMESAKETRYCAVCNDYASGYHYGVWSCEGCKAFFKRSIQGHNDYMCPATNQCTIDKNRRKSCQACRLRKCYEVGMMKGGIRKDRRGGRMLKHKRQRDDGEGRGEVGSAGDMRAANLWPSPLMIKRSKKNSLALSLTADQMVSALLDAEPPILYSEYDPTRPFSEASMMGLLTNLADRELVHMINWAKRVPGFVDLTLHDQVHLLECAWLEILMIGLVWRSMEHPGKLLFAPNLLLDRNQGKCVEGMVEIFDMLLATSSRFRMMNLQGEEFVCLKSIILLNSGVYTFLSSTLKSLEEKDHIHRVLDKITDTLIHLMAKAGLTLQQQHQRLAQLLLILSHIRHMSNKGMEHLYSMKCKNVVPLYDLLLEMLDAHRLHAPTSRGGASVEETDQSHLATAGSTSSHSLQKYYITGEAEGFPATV
Assay [13] has the same target. The assay can be described thus: qHTS assay to identify small molecule agonists of the estrogen receptor alpha (ER-alpha) signaling pathway using the BG1 cell line (AID 743079). Also: nearly all actives have a fitted effect of over 20% in size. Also: potency is read from the fitted curve at half-maximal effect. As to conditions: BG1Luc4E2 cells, ERE-luciferase agonist, 22 h; activation: at 70.3 µM (top of the series).
Assay [14] in a line: qHTS assay to identify small molecule antagonists of the estrogen receptor alpha (ER-alpha) signaling pathway using the BG1 cell line (AID 743080; calls by dose curve;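 also: BG1 cells stimulated with 17beta-estradiol alongside compound; nearly all actives have a fitted effect of over 25% in size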). The method, boiled down: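 Luciferase inhibition measured with ONE-Glo after 30 min at RT in BG1Luc4E2 cells given test compounds and 17beta-estradiol for 21.5 h at 37 C; CellTiter-Fluor viability read in the same wells beforehand.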

Assay [15] is described as follows: qHTS assay to identify small molecule antagonists of the estrogen receptor alpha (ER-alpha) signaling pathway using the BG1 cell line - cell viability counter screen (AID 743081).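 Also: compound given together with 17beta-estradiol as the ER stimulus; nearly all actives have a fitted effect of over 45% in size.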 Also: potency is read from the fitted curve at half-maximal effect.
The target in a further assay is Aromatase (Homo sapiens) (UniProt P11511). The assay can be described thus: qHTS assay to identify aromatase inhibitors (AID 743083). Also: nearly all actives have a fitted effect of over 55% in size. Also: potency is read from the fitted curve at half-maximal effect.
Chain of Aromatase (Homo sapiens) (P11511 whole entry, looked up): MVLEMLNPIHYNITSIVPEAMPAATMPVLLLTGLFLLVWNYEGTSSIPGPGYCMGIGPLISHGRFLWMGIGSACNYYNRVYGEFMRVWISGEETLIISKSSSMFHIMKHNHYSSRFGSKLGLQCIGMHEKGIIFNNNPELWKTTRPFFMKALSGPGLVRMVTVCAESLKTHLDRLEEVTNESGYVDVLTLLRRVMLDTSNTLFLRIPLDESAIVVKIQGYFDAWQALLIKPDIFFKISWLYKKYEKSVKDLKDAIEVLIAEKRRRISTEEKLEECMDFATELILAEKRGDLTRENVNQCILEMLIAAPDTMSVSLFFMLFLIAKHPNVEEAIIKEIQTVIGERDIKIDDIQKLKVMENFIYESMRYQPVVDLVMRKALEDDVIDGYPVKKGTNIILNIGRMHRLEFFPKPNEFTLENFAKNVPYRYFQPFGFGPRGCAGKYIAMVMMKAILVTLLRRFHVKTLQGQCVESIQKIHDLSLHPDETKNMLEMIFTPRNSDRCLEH
The target in assay [16] is Androgen receptor (Homo sapiens) (UniProt P10275). Description: qHTS assay to identify small molecule agonists of the androgen receptor (AR) signaling pathway (AID 743036; active = well fitted activation curve with a large enough effect in the signal ratio in the repeat runs, with a control signal flat, not every such curve was filed as active; the % refers to the signal ratio). A digest of the protocol:
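Following a 4 h settling period, AR-UAS-bla HEK293 cells were dosed with compounds for 16 h at 37C. A 2 h room-temperature incubation with LiveBLAzer B/G FRET substrate preceded the fluorescence measurement.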

Assay [17] has the same target. Description: qHTS assay to identify small molecule antagonists of the androgen receptor (AR) signaling pathway (AID 743035; active = well fitted inhibition curve with a large enough effect in the signal ratio in the repeat runs, not every such curve was filed as active; the % refers to the signal ratio; also: potency is read from the fitted curve at half-maximal effect). The method, boiled down:
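In this cell-based reporter screen, compounds were tested in concentration series against R1881-activated HEK293 cells expressing beta-lactamase under UAS control; after 16 h at 37C, FRET substrate was added and fluorescence read 2 h later.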

Assay [18] shares this target. The assay can be described thus: qHTS assay to identify small molecule agonists of the androgen receptor (AR) signaling pathway using the MDA cell line (AID 743040; also: nearly all actives have a fitted effect of over 20% in size). The method, boiled down: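 Agonist activity is measured as luciferase luminescence in human MDA-kb2 cells whose MMTV reporter responds to both AR and GR. Compounds in DMSO incubate 16 h at 37C, 0% CO2, and ONE-Glo is read after 30 min.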

The target is the same in assay [19]. The assay can be described thus: qHTS assay to identify small molecule antagonists of the androgen receptor (AR) signaling pathway using the MDA cell line (AID 743042; also: nearly all actives have a fitted effect of over 55% in size; also: potency is read from the fitted curve at half-maximal effect). The method, boiled down:
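MDA-kb2 cells (human breast carcinoma, stably carrying an MMTV-luciferase reporter responsive to AR and GR) were plated at 3,000 cells/well and preincubated 5 hr at 37C, then given compound plus R1881 agonist for 16 h. ONE-Glo luminescence was read.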

Chain of Androgen receptor (Homo sapiens) (P10275 whole entry, looked up): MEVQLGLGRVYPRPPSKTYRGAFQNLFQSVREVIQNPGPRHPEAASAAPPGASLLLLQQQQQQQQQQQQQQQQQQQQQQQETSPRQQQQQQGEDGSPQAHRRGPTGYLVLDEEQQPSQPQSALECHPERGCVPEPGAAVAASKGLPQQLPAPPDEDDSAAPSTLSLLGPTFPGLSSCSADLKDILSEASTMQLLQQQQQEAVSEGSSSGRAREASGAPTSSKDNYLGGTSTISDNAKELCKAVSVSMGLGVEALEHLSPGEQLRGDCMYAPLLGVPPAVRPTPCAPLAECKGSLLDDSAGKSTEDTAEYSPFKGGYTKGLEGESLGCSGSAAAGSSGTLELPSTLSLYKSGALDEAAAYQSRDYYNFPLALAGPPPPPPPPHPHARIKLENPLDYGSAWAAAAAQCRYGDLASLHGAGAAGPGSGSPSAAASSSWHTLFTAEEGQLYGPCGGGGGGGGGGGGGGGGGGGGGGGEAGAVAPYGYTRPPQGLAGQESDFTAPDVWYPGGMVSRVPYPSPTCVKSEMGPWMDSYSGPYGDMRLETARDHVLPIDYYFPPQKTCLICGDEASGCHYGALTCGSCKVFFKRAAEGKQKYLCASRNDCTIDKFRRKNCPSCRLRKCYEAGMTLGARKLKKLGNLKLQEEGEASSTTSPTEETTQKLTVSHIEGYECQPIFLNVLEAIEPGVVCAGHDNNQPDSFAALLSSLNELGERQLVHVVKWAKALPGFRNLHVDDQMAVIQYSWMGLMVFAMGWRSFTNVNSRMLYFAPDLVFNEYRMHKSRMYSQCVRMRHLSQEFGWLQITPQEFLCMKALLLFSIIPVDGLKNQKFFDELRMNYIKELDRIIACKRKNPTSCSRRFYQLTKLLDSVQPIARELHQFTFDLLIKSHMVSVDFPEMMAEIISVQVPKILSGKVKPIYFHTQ

Turning to `CC(C)OCC1CO1` (stereo unspecified), the Potency result in assay [1], in assay [2], in assay [3], in [4], in [5] and in [6] was “inactive” each time. Besides, the Potency entry in [7], in assay [8], in [10], in assay [11], in assay [12] and in assay [13] was “inactive” throughout. In addition, the Potency result (in assay [14]; in [15]; in the assay with Aromatase (Homo sapiens)) was “inactive” in each case. Further, in [9], the molecule was called inactive.

Consider `Oc1ccc(Nc2ccccc2)cc1`, for which the Potency entry in [1], in [5], in [16], in assay [6], in assay [11] and in assay [14] was “inactive” throughout. For the same molecule, the Potency result (in assay [15]; in the assay with Aromatase (Homo sapiens)) was “inactive” each time. For the same molecule, the Potency is 5.45 µM (active) in assay [2]; 6.11 µM (active) in assay [3]; 6.86 µM (active) in [4]; 43.3 µM (active) in assay [8]; 55 µM [activator] (active) in assay [12]; 30.6 µM (active) in assay [13]. Besides, in assay [9], the outcome was inactive.

With `O=C(NCCCN1CCOCC1)c1ccc(Cl)cc1`, the Potency entry in [1], in [2], in [3], in assay [4], in assay [5] and in assay [6] was “inactive” throughout. Moreover, the Potency result in assay [7], in assay [8], in assay [10], in assay [11], in assay [12] and in assay [13] was “inactive” each time. The Potency result (in [15]; in the assay with Aromatase (Homo sapiens)) was “inactive” in each case. The call in assay [9] was inactive.

On to `COCC(O)CO` (stereo unspecified), for which the Potency entry in [1], in assay [2], in [3], in assay [4], in assay [5] and in assay [6] was “inactive” in each case. Further, the Potency result in assay [7], in assay [8], in assay [10], in assay [11], in [12] and in assay [13] was “inactive” each time. The Potency result (in [14]; in assay [15]; in the assay with Aromatase (Homo sapiens)) was “inactive” in each case. Besides, in assay [9], the call was inactive.

On to `O=S(=O)(c1ccccc1)c1ccc(Cl)cc1`, for which the Potency entry in assay [1], in assay [5], in [6], in assay [7], in assay [8] and in assay [10] was “inactive” in each case. Moreover, the Potency entry (in [11]; in assay [12]; in assay [15]; with Aromatase (Homo sapiens)) was “inactive” each time. Further, the Potency in assay [2] was 61.1 µM (active); in assay [3], 61.1 µM (active); in assay [4], 48.6 µM (active). The molecule was classed as inactive in assay [9].

With `COc1cc2c(N3CCN(C(=O)Nc4ccc(OC(C)C)cc4)CC3)ncnc2cc1OCCCN1CCCCC1`, the Potency entry in assay [1], in assay [17], in assay [18], in assay [19], in [10] and in [11] was “inactive” in each case. The Potency result (in [13]; in assay [14]; with Aromatase (Homo sapiens)) was “inactive” each time. Further, the Potency was 6.68 µM (active) in assay [2]; 7.5 µM (active) in assay [3]; 5.96 µM (active) in assay [4]; 6.01 µM (active) in assay [5]; 33.5 µM (active) in assay [6]; 11.9 µM (active) in assay [7]. Further, the Potency in assay [8] is 13.3 µM (active).

With `CC(C)(C)CC(C)(C)c1ccc(OCCO)cc1`, the Potency entry in assay [1], in [16], in assay [18], in [11] and in assay [12] was “inactive” each time. In addition, the Potency is 3.76 µM (active) and 13.6 µM (active) in [2]; 6.68 µM (active) and 7.65 µM (active) in [3]; 5.96 µM (active) and 9.63 µM (active) in [4]; 21.8 µM (active) in assay [5]; 15.1 µM (active) and 12.2 µM (active) in assay [17]; 27.8 µM (active) and 48.3 µM (active) in assay [6]. Further, the Potency in [19] is 11.9 µM (active) and 9.63 µM (active); in assay [15], 24.2 µM (active); in the assay with Aromatase (Homo sapiens), 26.6 µM (active) and 43 µM (active).
